The values below come from PubChem BioAssay (NCATS).

The structures appear in SMILES notation. “And” between values parts separate entries of the source, which are not always exact repeats. Identical values can stand only once. Results filed as inconclusive are left out. The source made the active and inactive calls. Unless noted, calls come from the whole dose curve; as a rule, active = well fitted curve in the direction sought with a large enough effect; inconclusive = small, poorly fitted or top-dose-only effect, or another doubt; inactive = no such curve, though single readings can be large; an effect the other way counts as inactive or inconclusive.

Assay [1] addresses Mitogen-activated protein kinase 10 (Mus musculus) (UniProt Q61831). The experiment in a line: JNK3 AlphaScreen Assay (AID 530; active = well fitted curve in either direction with a large enough effect, not every such curve was filed as active;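 note: kinase came from lysate of stimulated human HepG2 cells; signal reports phosphorylation of biotinylated GST-cJun 1-79 at Ser73 with 10 µM ATP; series mostly up to about 57 µM; % is set by controls: 0 for no effect and ±100 for the full control effect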). Put shortly:
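Inhibitors reduce antibody binding to phosphorylated biotin-cJun, lowering AlphaScreen luminescence. Lysates from HepG2 cells pre-activated by IL-1beta plus TNF-alpha supplied JNK3; compounds were titrated.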

Assay [2] can be described thus: Cellular Toxicity (caspase-3) HepG2 (AID 654).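 Note: cells exposed to compound for 16 hours before reading; 0% = DMSO alone and 100% = caspase signal from 100 µM tamoxifen.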 In short, it runs like this: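 Cells plated 5 hr at 37 °C, compound added, incubated 16 hr at 37 °C. Caspase-Glo 3/7 reagent followed, 20 min at room temperature, then luminescence read. Activation scored as signal increase; AC50 from Hill fit.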
Assay [3] in a line: Cellular Toxicity (caspase-3) BJ (AID 658).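 Note: 0% = DMSO basal and 100% = 10 µM staurosporine.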 Put shortly: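 Luminescent aminoluciferin-substrate cleavage reports caspase 3/7 activity in normal human BJ fibroblasts after 16 hr compound exposure at 37 °C. Normalized to DMSO (basal) and 10 uM staurosporine (100%); AC50 from Hill fit of concentration-response.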
The nature of assay [4]: MultiTox-Fluor Cytotoxicity Assay - LYMP1-003 - Dead Cells (AID 961).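 Note: 0% = DMSO and 100% = tetraoctylammonium bromide; nearly all actives have a fitted effect of over 70% in size.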 In short, it runs like this:
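LYMP1-003 human lymphoblastoid cells (2500/well) exposed to compound 16 h at 37 C in complete medium; dead-cell protease read with bis-AAF-R110 fluorescence (Ex/Em 485/520) after 60 min at room temperature. Normalized to DMSO and 15 uM tetraoctylammonium bromide; AC50 from Hill fit.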

Assay [5] in a line: Cell Viability - LYMP1-003 - Assay at 24 hr (AID 963).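 Note: plate controls were DMSO only for no effect and tetraoctylammonium bromide positive control for full effect.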 In short, it runs like this: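 Cells seeded at 2500/well, 5 hr at 37 C; compounds added; 24 hr at 37 C; CellTiter-Glo added, 30 min room temperature; luminescence read. Decrease in ATP taken as cytotoxicity, AC50 from Hill modelling.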
The nature of assay [6]: Cell Viability - LYMP2-005 (AID 967). Note: potency is the fitted concentration of half-maximal effect. In short, it runs like this:
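CellTiter-Glo luminescence (cellular ATP) read-out; LYMP2-005 lymphoblastoid cells, 2500/well, 5 h pre-incubation, then 24 h compound exposure at 37 C in complete medium. Tetraoctylammonium bromide positive control; AC50 by standard Hill fit.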

Assay [7] can be described thus: Cell Viability - LYMP2-015 (AID 971). Note: nearly all actives have a fitted effect of over 55% in size. Note: potency is the fitted concentration of half-maximal effect. Put shortly: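 Luminescent ATP read-out (CellTiter-Glo) served as the viability measure after lymphoblastoid cells were exposed to compounds for 24 hours at 37 C. Concentration-response data were fitted with the Hill equation to give AC50.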
Assay [8] addresses Vitamin D3 receptor (Homo sapiens) (UniProt P11473). The experiment in a line: qHTS assay for small molecule agonists of vitamin D receptor signaling (AID 588543; calls by dose curve;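 note: 0% = DMSO basal and 100% = reference agonist control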). Put shortly: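 GeneBLAzer VDR-UAS-bla HEK293T cells in 2% charcoal-stripped FBS medium were dosed with compound titrations for 16 h at 37 °C; CCF4 β-lactamase readout (405 nm ex, 460/530 nm em). EC50 and efficacy from Hill fits, normalized to 50 nM calcitriol (100%) and DMSO (0%).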
A general note: qHTS replaces the single test concentration by a dilution series.

The nature of assay [9]: qHTS assay for small molecule activators of the p53 signaling pathway (AID 651743; active = well fitted activation curve with a large enough effect in the signal ratio, not every such curve was filed as active; the % refers to the signal ratio; note: potency is the fitted concentration of half-maximal effect; for activation: series mostly up to about 92 µM; % of control where 0% means no effect). The conditions noted are these: HCT-116 p53RE-bla, beta-lactamase FRET ratio, 16 h; activation: stronger effect = higher value. Put shortly: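 Cell-based beta-lactamase reporter (p53 response elements, HCT-116 background). After a 5-hour preincubation, cells received compound for 16 hours at 37 C; substrate development ran 2 hours at room temperature.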

Assay [10] in a line: Cell Viability - HUV-EC-C (AID 542). Note: % is set by controls: 0 for no effect and ±100 for the full control effect; nearly all actives have a fitted effect of over 35% in size. Put shortly:
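qHTS cytotoxicity: HUV-EC-C, 1000 cells/well, 5 hr settle, compound 40 hr 37 °C, CellTiter-Glo, luminescence. AC50 via Hill equation.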

The nature of assay [11]: MultiTox-Fluor Cytotoxicity Assay - LYMP1-002 - Live Cells (AID 955). Note: % is set by controls: 0 for no effect and ±100 for the full control effect. In short, it runs like this:
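Read-out is live-cell protease activity (cell-permeant GF-AFC substrate, fluorescence Ex/Em=405/510), where a decrease indicates acute toxicity. Human lymphoblastoid cells were treated 16 hours at 37 C in a concentration series, and AC50 values came from standard Hill modelling.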

The nature of assay [12]: Cell Viability - LYMP2-023 (AID 975). Note: nearly all actives have a fitted effect of over 55% in size. Note: potency is the fitted concentration of half-maximal effect. In short, it runs like this: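 2500 cells/well, 5 hr 37 C; cpd 24 hr 37 C; CellTiter-Glo, 30 min RT; luminescence. qHTS conc-response, Hill fit -> AC50. Pos ctrl tetraoctylammonium bromide.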
The target of assay [13] is Thyroid hormone receptor beta (Homo sapiens) (UniProt P10828). The experiment in a line: qHTS assay for small molecule agonists of thyroid hormone receptor beta signaling (AID 588545; calls by dose curve; note: potency is the fitted concentration of half-maximal effect;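 for activation: 0% = DMSO only and 100% = 10 nM T3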). Put shortly: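 Efficacy and EC50 values derive from Hill fits of qHTS titration data, normalized to 10 nM T3 and DMSO-only wells. HEK 293 reporter cells were stimulated for 18 hrs at 37 C, with beta-lactamase activity measured by CCF4 fluorescence.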
Thyroid hormone receptor beta (Homo sapiens), sequence (P10828 whole entry, looked up): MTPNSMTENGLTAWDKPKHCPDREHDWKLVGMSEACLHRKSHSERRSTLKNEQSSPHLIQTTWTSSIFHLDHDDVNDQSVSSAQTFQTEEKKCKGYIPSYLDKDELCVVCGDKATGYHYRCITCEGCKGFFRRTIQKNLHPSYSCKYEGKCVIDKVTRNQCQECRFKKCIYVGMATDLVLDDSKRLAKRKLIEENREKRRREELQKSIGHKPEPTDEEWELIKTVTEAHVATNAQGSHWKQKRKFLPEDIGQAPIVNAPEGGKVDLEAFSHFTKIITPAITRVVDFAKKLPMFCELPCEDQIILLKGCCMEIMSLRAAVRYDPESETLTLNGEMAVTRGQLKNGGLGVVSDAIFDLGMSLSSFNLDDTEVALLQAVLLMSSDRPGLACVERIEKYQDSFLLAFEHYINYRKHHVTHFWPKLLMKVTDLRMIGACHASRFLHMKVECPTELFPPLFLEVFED

A short description of assay [14]: qHTS assay for small molecule antagonists of retinoid X receptor alpha signaling (AID 588546).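 Note: cells stimulated with 9-cis-retinoic acid as agonist; % is set by controls: 0 for no effect and ±100 for the full control effect.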 The conditions noted are these: HEK293T RXRa-UAS-bla, beta-lactamase ratio, antagonist mode; measured here: W530 green channel, cytotoxicity proxy. In short, it runs like this:
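Beta-lactamase reporter inhibition, read as CCF4 fluorescence ratio (ex 405, em 460/530 nm) after 2 h at RT. HEK293T UAS-bla cells, 2500/well, were stimulated with 9-cis-RA at 500 or 100 nM final alongside test compound for 18 h at 37 C.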

Assay [15] in a line: Cell Viability - LYMP2-013 (AID 970). Note: nearly all actives have a fitted effect of over 55% in size. Note: potency is the fitted concentration of half-maximal effect. In short, it runs like this:
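qHTS; 2500 lymphoblastoid cells/well; 5 hr 37 C settle; cpd 24 hr 37 C; CellTiter-Glo, 30 min RT; luminescence. AC50 = Hill fit.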

Assay [16] in a line: Cell Viability - LYMP2-017 (AID 972). Note: nearly all actives have a fitted effect of over 55% in size. Note: potency is the fitted concentration of half-maximal effect. Put shortly:
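2500 cells/well, 5 h 37 C; cpd 24 h 37 C in complete medium; CellTiter-Glo, 30 min RT; luminescence (ATP). AC50 via Hill fit, qHTS.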

Assay [17] in a line: Cell Viability - LYMP2-019 (AID 973). Note: nearly all actives have a fitted effect of over 55% in size. Note: potency is the fitted concentration of half-maximal effect. Put shortly: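 Luminescent ATP read-out (CellTiter-Glo, 30 min room temperature) served as the viability measure after 24 hr treatment of lymphoblastoid cells at 37 C. Concentration-response data were fitted to the Hill equation for AC50.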
The nature of assay [18]: Cell Viability - LYMP2-007 (AID 979).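 Note: cells exposed to compound for 24 h before reading; nearly all actives have a fitted effect of over 60% in size.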 Note: potency is the fitted concentration of half-maximal effect. In short, it runs like this:
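Luminescent ATP signal (CellTiter-Glo) serves as the viability read-out after 24 hr compound treatment of lymphoblastoid cells in complete medium at 37 C. Concentration-response data were fitted to the Hill equation to give AC50 values.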

Assay [19] is described as follows: Cell Viability - LYMP2-024 (AID 988). Note: nearly all actives have a fitted effect of over 60% in size. Note: potency is the fitted concentration of half-maximal effect. In short, it runs like this: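 Steps: seed 2500 cells/well, 5 hr 37 C; add compound, 24 hr 37 C; add CellTiter-Glo, 30 min room temperature; read luminescence. AC50 derived by Hill modelling of concentration-dependent ATP loss.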
Assay [20] in a line: Cell Viability - Hek293 (AID 427;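 active = compounds whose dose-response curve shows a full or clear partial loss of cell viability, called from curve shape rather than a numeric limit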;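 note: potency is the fitted concentration of half-maximal effect; cells exposed to compound for 40 hours at 37 °C before reading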). The conditions noted are these: qHTS. Put shortly: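 HEK293 cells in complete medium were exposed to compound for 40 hr at 37 °C, then cellular ATP was read by CellTiter-Glo luminescence. Data were normalized to DMSO (basal) and 100 uM tamoxifen (100% inhibition), and AC50 came from Hill fits.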

Vitamin D3 receptor (Homo sapiens), sequence (P11473 whole entry, looked up): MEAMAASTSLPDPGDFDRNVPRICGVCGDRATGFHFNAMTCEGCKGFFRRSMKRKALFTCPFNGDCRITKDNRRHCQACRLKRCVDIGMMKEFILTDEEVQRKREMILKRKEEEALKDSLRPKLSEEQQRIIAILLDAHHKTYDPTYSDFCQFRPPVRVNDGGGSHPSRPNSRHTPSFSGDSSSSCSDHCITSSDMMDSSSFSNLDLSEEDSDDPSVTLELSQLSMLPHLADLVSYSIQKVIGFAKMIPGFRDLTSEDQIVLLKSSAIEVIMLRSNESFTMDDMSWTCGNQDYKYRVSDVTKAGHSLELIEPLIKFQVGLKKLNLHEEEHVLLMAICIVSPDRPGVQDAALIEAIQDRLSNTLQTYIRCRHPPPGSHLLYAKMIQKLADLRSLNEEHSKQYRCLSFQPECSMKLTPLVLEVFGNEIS

Take `Oc1cc(Cl)c(Cl)c(Cl)c1`: the Potency entry in [1], in [4], in assay [6] and in assay [7] was “inactive” each time. Further, the call in assay [2], in [3], in assay [5] and in assay [8] was inactive. For the same compound, the Potency in assay [9] was 44.7 µM (active).

As for `C=CC(=O)OCCO`, the Potency result in assay [1], in assay [10], in assay [4], in [12] and in [13] was “inactive” each time. Further, the compound was classed as inactive in assay [3], in [11], in assay [5] and in assay [8]. Further, in [14], the max response is -12.5%. Moreover, the activation in assay [9] was 1.07% (inactive).

`CN(C)c1ccc(N=Nc2ccccc2)cc1`: the Potency result in assay [10], in [4], in [15], in assay [16], in [17] and in [12] was “inactive” in each case. The Potency result in [18], in assay [19] and in [13] was “inactive” each time. For the same compound, the call in assay [2], in assay [11], in assay [5] and in [8] was inactive. In assay [14], the max response is -11.2%. For the same compound, in assay [9], the activation was -7.04% (inactive).

For `BrCC(Br)(Br)Br`, the Potency entry in assay [1], in [10] and in assay [4] was “inactive” throughout. The outcome in [2], in [11], in [5] and in assay [8] was inactive. For the same compound, the Potency is 25.1 µM (active) in [15]; 15.8 µM (active) in assay [7]; 15.8 µM (active) in assay [16]; 20 µM (active) in [12]; 12.6 µM (active) in assay [18]; 12.6 µM (active) in assay [19]. For the same compound, the max response in [14] amounted to 2.45%. In assay [9], the activation was -0.838% (inactive).

Regarding `Clc1ccc(C(c2ccccc2Cl)C(Cl)(Cl)Cl)cc1` (stereo not given), the Potency entry in [10], in assay [4], in assay [6], in [15], in [7] and in assay [16] was “inactive” each time. The Potency entry in assay [17], in assay [12], in assay [18], in assay [19] and in [13] was “inactive” in each case. Also, the call in [2], in assay [3], in assay [11], in [5] and in assay [8] was inactive. Besides, the max response in [14] was 5.48%. For the same compound, the activation in assay [9] was 0.576% (inactive) and 10.5% (inactive).

With `O=[N+]([O-])c1cccc(CCl)c1`, the Potency in [20] is > 92 µM (inactive). The Potency entry in [1], in [4], in [15], in assay [12] and in assay [13] was “inactive” in each case. For the same compound, the call in [2], in assay [3], in [11], in [5] and in [8] was inactive. Also, the max response in [14] was determined as 8.94%.

For the compound `c1ccc2c(c1)ccc1cc3c(ccc4ccccc43)cc12`, the Potency in assay [13] and in assay [9] was 39.8 µM (active) in each case.

As for `N#C/C=C/C#N`, the Potency result in assay [1] and in assay [4] was “inactive” in each case. The outcome in assay [2], in assay [3], in assay [11], in assay [5] and in assay [8] was inactive. The Potency in assay [6] is 25.1 µM (active); in assay [15], 39.8 µM (active); in assay [7], 50.1 µM (active); in assay [16], 31.6 µM (active); in [17], 31.6 µM (active); in assay [12], 39.8 µM (active). The values for the Potency in assay [18] and in assay [19] were 39.8 µM (active) and 31.6 µM (active), respectively.

As for `[C-]1=CC=CC1.[C-]1=CC=CC1.[Cl-].[Cl-].[Ti+4]`, the Potency entry in assay [1], in assay [10], in assay [4] and in assay [13] was “inactive” each time. The compound was classed as inactive in assay [2], in assay [3] and in [8].

With `Oc1cc(Cl)c(Cl)c(Cl)c1Cl`, the Potency result in assay [1], in assay [6], in assay [7], in assay [17], in assay [18] and in assay [19] was “inactive” each time. Moreover, the Potency entry in assay [13] was “inactive”. Also, the result in assay [2], in assay [3] and in [5] was inactive. Also, the Potency in assay [9] is 39.8 µM (active).
